Measurements: PubChem BioAssay (NCATS)
Inconclusive results are not listed. A call without a number means that no potency is given here. The source made the active and inactive calls. The call rests on the fitted dose curve; in most records, active means well fitted curve in the direction sought with a large enough effect; inconclusive means small, poorly fitted or top-dose-only effect, or another doubt; inactive means no such curve, though single readings can be large; an effect the other way counts as inactive or inconclusive.

Columns and labels:
[1] = P-glycoprotein substrates identified in KB-3-1 adenocarcinoma cell line, qHTS therapeutic library screen (AID 1346986); details: KB-3-1 parental cells viability, CellTiter-Glo, 72 h; series mostly up to 44.5 µM; further: nearly all actives have a fitted effect of over 60% in size
Outline: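 Dose-response cytotoxicity, KB-3-1 vs P-gp-high KB-8-5-11, no colchicine in assay medium. Read: CellTiter-Glo at 72 h.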

[2] = P-glycoprotein substrates identified in KB-8-5-11 adenocarcinoma cell line, qHTS therapeutic library screen (AID 1346987); details: KB-8-5-11 (P-gp overexpressing) viability, CellTiter-Glo, 72 h; series mostly up to 44.5 µM; further: nearly all actives have a fitted effect of over 65% in size; further: potency means the concentration at half of the fitted maximal effect
Outline: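 Human cervical adenocarcinoma KB-8-5-11 cells, selected in colchicine to over-express P-gp and assayed without it, were exposed for 72 h to titrated compounds. An ATP-based luminescent viability signal gave AC50.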

Row | SMILES | Potency [1] | Potency [2]
1 | COc1ccc(CN2C(=O)C(=O)c3cc(S(=O)(=O)N4CCC[C@H]4COc4cccnc4)ccc32)cc1 | inactive | inactive
2 | CC(=O)C12OC(C)(C)OC1CC1C3CCC4=CC(=O)C=CC4(C)C3(F)C(O)CC12C (configuration not stated) | inactive | inactive
3 | CC1=CC(=O)CC(C)(C)[C@H]1/C=C/C(CO)O[C@@H]1O[C@H](CO)[C@@H](O)[C@H](O)[C@H]1O (some centres not stated) | inactive | inactive
4 | COc1cc(C(=O)O)ccc1OC1OC(CO)C(O)C(O)C1O (configuration not stated) | inactive | inactive
5 | CC#CC(=O)N1CCC[C@H]1c1nc(-c2ccc(C(=O)Nc3ccccn3)cc2)c2c(N)nccn12 | inactive | inactive
6 | CC1(C)CC[C@]2(C(=O)O[C@@H]3O[C@H](CO)[C@@H](O)[C@H](O)[C@H]3O)CC[C@]3(C)C(=CCC4[C@@]5(C)C[C@@H](O)[C@H](O)[C@@](C)(CO)C5CC[C@]43C)C2[C@@H]1O (some centres not stated) | inactive | inactive
7 | CC1CCC2C(C)(C)[C@@H](O)CC[C@]2(C)C12Cc1c(O)cc3c(c1O2)CN(C(CCC(=O)O)C(=O)O)C3=O (some centres not stated) | inactive | inactive
8 | CC1=C(/C=C/C(C)=C\C=C\C(C)=C/C(=O)O)C(C)(C)CCC1 | inactive | inactive
9 | CC(=O)O[C@]1(C(C)=O)CC[C@H]2[C@@H]3C[C@H](C)C4=CC(=O)C=C[C@]4(C)[C@@]3(F)[C@@H](O)C[C@@]21C | inactive | inactive
10 | Cc1nc2ccc(Oc3ccc(F)cc3)cc2c(=O)n1C[C@H]1CCCN(C(C)C)C1 | – | inactive
11 | C=C(C(=O)O)[C@@H]1CC[C@@]2(C)CC[C@H](O)[C@@]2(C(C)=O)C1 | – | inactive
12 | C=C(CO[C@@H]1O[C@H](CO[C@@H]2OC[C@](O)(CO)[C@H]2O)[C@@H](O)[C@H](O)[C@H]1O)C1Cc2cc(C(C)=O)ccc2O1 (some centres not stated) | – | inactive
13 | C=CC(C)(O)CC[C@H]1C(=C)CCC2[C@](C)(C(=O)O)CCC[C@@]21C (some centres not stated) | – | inactive
14 | CC1=C(COC2OC(CO)C(O)C(O)C2O)C(C(CO)C(=O)O)CC1 (configuration not stated) | – | inactive
15 | C[C@]12C[C@@H](O)[C@@H]3C[C@@]1(O[C@@H]1O[C@H](CO)[C@@H](O)[C@H](O)[C@H]1O)[C@]3(COC(=O)c1ccccc1)C(=O)O2 | – | inactive
16 | CO[C@H]1C[C@@H]2CC[C@@H](C)[C@@](O)(O2)C(=O)C(=O)N2CCCC[C@H]2C(=O)O[C@H]([C@H](C)C[C@H]2CC[C@@H](OP(C)(C)=O)[C@H](OC)C2)CC(=O)[C@H](C)/C=C(\C)[C@@H](O)[C@@H](OC)C(=O)[C@H](C)C[C@H](C)/C=C/C=C/C=C/1C | – | inactive
17 | Cc1ccc(S(=O)(=O)c2ccc([N+](=O)[O-])o2)cc1 | – | 4.61 µM (active)
18 | O=C(N/N=C/c1ccc(O)c(O)c1)c1cc2ccccc2cc1O | – | inactive
